Assay outcomes from PubChem.
WT yeast gro inh – growth inhibition of WT yeast, mitochondrial fusion screen; 190,000 compounds, 2.1% hits; inhibition, % at 10 µM; mitochondrial fusion phenotypic screen, WT strain; AID 1362; in the data active means inhibition above about 58%; tested in S. cerevisiae
L major viab – reduces viability of Leishmania major promastigotes; resazurin fluorescence viability; inhibition, % at 10 µM; 200,000 compounds, 9% hits; AID 1063; in the data active means inhibition above about 50%;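 further: promastigotes grown with compound for 44 hours at 28 °C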
CHOP inhibitor – blocks CHOP induction under ER stress. CHO-K1 CHOP-promoter luciferase, tunicamycin-induced, 15-18 h. inhibition, % at 10 µM. 220,000 compounds, 3.8% hits. AID 2732;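 active means compounds that reduced the stress-induced luciferase reporter signal by more than about 70% of percent inhibition, limit read from the data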;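 further: 0% = tunicamycin plus vehicle and 100% = wells without tunicamycin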
RAM inhibit – blocks the yeast RAM network | 190,000 compounds, 1.8% hits | inhibition, % at 50 µM | S. cerevisiae dse1pr::URA3 reporter, 5-FOA growth OD615, 2 d; analog-sensitive cbk1-as2 kinase mutant strain;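 active means inhibition above a set limit, 3 SD over mean compound inhibition, cut at about 8.4% in these data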;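 further: 0% = DMSO-only wells with no growth and 100% = 10 µM 1-NA-PP1 full growth; inhibition rescues growth on 5-FOA so higher OD means more RAM inhibition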
The depositor's hits bear a star; · = no result shown. Sampled rows, rich in hits. Any-hit rate of the full collection: about 13%.

SMILES	WT yeast gro inh	L major viab	CHOP inhibitor	RAM inhibit
CCCCn1c(=O)[nH]c(=O)c2c1nc(-c1ccc(C)c([N+](=O)[O-])c1)n2CC	18	99*	21	2
Cc1ccc(S(=O)(=O)N2CCCCC2)cc1NS(=O)(=O)c1cccc(C(=O)O)c1	-4	-5	23	2
CC1CCN(C(=O)CCc2ccc(Oc3cc([N+](=O)[O-])cc([N+](=O)[O-])c3)cc2)CC1	65*	99*	32	5
Cc1ccc(S(=O)(=O)NC(C)C(c2cccs2)N2CCN(C)CC2)cc1 (stereo unspecified)	11	-7	32	0
CSc1nc(-c2ccco2)nn1C(=O)c1ccc(C)cc1	-20	-10	80*	1
CCOC(=O)Cc1csc(NC(=S)NC(=O)CC(C)C)n1	22	54*	8	-1
O=C(CCCCn1c(=O)[nH]c2ccccc2c1=O)N1CCN(c2cccc(C(F)(F)F)c2)CC1	13	82*	88*	2
COC(=O)C1=NNC2(C)C(=O)N(c3ccc(C)cc3)C(=O)C12 (stereo unspecified)	·	·	22	·
C/C(=N\OC(=O)NC1CCCCC1)c1sc(-c2ccccc2)nc1C	-11	19	39	10*
O=C(Nc1nc(-c2ccccc2)c(-c2ccccc2)o1)c1ccc(F)cc1	17	20	25	2
CCOc1ccc2nc(NC(=S)N(C)C)sc2c1	55	80*	-218	4
CN(C)CCOC(c1ccc(Cl)cc1)c1ccccn1 (stereo unspecified)	-6	23	14	-1
O=C(CSc1ccccc1)NCCCN1CCOCC1	-12	77*	33	1
O=C(COC(=O)/C=C/c1nc2ccccc2s1)Nc1cccc2ccccc12	16	48	-5	5
COc1ccc(NC(=O)c2nn(C34CC5CC(CC(C5)C3)C4)cc2[N+](=O)[O-])cc1	34	96*	22	2
CC(C)N1CCC(N2CCN(C3CCCCCC3)CC2CCO)CC1 (stereo unspecified)	-3	0	9	4
Cc1ccccc1-c1nc(CN2CCC(C(=O)NCCCN3CCCC3)CC2)c(C)o1	4	3	4	-1
COCCn1nnnc1C(c1ccc(OC)c(OC)c1)N1CCc2ccccc21 (stereo unspecified)	6	-6	20	1
Cc1ccc(S(=O)(=O)c2c(C)nn(C(C)(C)C)c2OC(=O)c2ccc(Br)o2)cc1	57	0	72*	6
O=C(Cc1ccccc1)NC(NCCc1ccccc1)C(Cl)(Cl)Cl (stereo unspecified)	-7	98*	6	-1
Cc1nn(C)c(Cl)c1CN1CCC(CO)(CCOc2ccccc2)CC1	0	72*	4	1
CCOc1ccc(NC(=O)Nc2ccc3nsnc3c2)cc1	12	5	7	2
COc1ccc(CNC(=O)C(c2cccs2)N(Cc2ccco2)C(=O)Cc2cccs2)cc1 (stereo unspecified)	23	22	-37	11*
c1ccc(CSc2nnc(-c3sccc3-n3cccc3)o2)cc1	23	6	32	8.7*
O=C(CN(c1ccc(Cl)cc1)S(=O)(=O)c1ccccc1)N/N=C/c1ccco1	-8	4	27	0
SMILES	WT yeast gro inh	L major viab	CHOP inhibitor	RAM inhibit
COC(=O)C1=C(C(=O)OC)C(c2ccccc2O)c2sc(=O)[nH]c2S1 (stereo unspecified)	-3	-2	-11	1
Cc1ccccc1-c1ccc(C(=O)Nc2cccc(F)c2)o1	58*	4	10	6
Cc1nnc2n(-c3ccccc3)c(=O)c3c4c(sc3n12)COC(C(C)C)C4 (stereo unspecified)	-21	9	36	6
COc1ccc(N2CCN(CC(=O)c3c[nH]c4ccccc34)CC2)cc1	·	·	9	·
COc1cccc(F)c1C(C[N+](=O)[O-])c1c(N)n(C)c(=O)n(C)c1=O (stereo unspecified)	·	·	68	·
O=C1OCCN1/N=C/c1ccc([N+](=O)[O-])o1	-12	93*	-11	1
CCC(CC)c1nnc(NC(=O)Cc2ccccc2[N+](=O)[O-])s1	-17	16	7	0
c1ccc(N2CCN(c3nc(-c4ccccn4)nc4ccccc34)CC2)cc1	75	100*	-24	1
O=C(CCN1C(=O)c2cccc3cccc(c23)C1=O)N1CCN(Cc2ccc3c(c2)OCO3)CC1	23	37	35	1
CC(C)(C)C1CCC(OCC(O)CN2CCN(c3ccccc3)CC2)CC1 (stereo unspecified)	-9	91*	44	1
Cc1ccc(C(C)NC(=O)c2ccco2)cc1 (stereo unspecified)	-9	13	4	2
CC(C)C(c1nnnn1CC1CCCO1)N1CCN(Cc2ccc3c(c2)OCO3)CC1 (stereo unspecified)	-11	83*	4	1
COCCN(C(=O)Cc1cccs1)C(C(=O)NC1CCCC1)c1cc(OC)c(OC)c(OC)c1 (stereo unspecified)	-10	3	4	0
COc1ccc(C(=O)Oc2coc(CSc3nnc(NC(=O)c4cccs4)s3)cc2=O)cc1	-5	2	53	5
Cc1[nH]c2ccc(F)cc2c1CCN(Cc1cccnc1)C(=S)Nc1cccc(F)c1	14	100*	0	0
COCC(C)NC(=O)c1oc2c(c1C)C1(CCC2)SCCS1 (stereo unspecified)	3	2	-4	1
S=C1NCN(Cc2ccco2)CN1CCc1ccccc1	·	·	-4	·
O=C(Nc1cc(F)cc(F)c1)c1ccc(NCCCN2CCCCCC2)c([N+](=O)[O-])c1	7	91*	22	1
CSc1cc(-c2ccccc2)n(Cc2ccc(Cl)cc2Cl)c(=O)c1C#N	-22	-5	10	4
COc1ccc(OC)c(C2=NNC(=NCc3ccc4c(c3)OCO4)SC2)c1	15	92*	1	0
CCOc1ccc(CN2CCN(CC3=Cc4cccc(OC)c4OC3)CC2CCO)cc1 (stereo unspecified)	6	78*	8	0
Cc1nn(-c2nnc(NCc3ccccc3)nn2)c(C)c1Br	20	84*	73*	1
C[C@@H](C(=O)N[C@H](C(=O)O)c1ccccc1)n1nnc2ccccc2c1=O	3	18	9	1
CCOC(=O)c1cc2c(ccn2C)n1Cc1cc(C)ccc1C	67*	93*	90*	3
O=S1(=O)CCN(Cc2ccc(Cl)c(C(F)(F)F)c2)CC1	-10	2	40	0
CCOC(=O)Nc1ccc2c(CN3C(=O)NC4(CCCC4)C3=O)cc(=O)oc2c1	-3	7	50	1
Cc1nc([N+](=O)[O-])c(N2CCN(Cc3ccccc3)CC2)n1Cc1ccccc1	2	27	-13	0
COc1cccc(/C=N/Nc2cc(Cl)nc(C)n2)c1O	13	-1	-8	1
